Data taken from the supplement of paper PMC10732440.
± gives the standard deviation of the averaged measurements.

System: Caenorhabditis elegans N2 infected with Nematocida parisii ERTm1
Assay: progeny production relative to DMSO uninfected control; higher = more progeny despite microsporidia infection (inhibition of infection with low host toxicity)
Settings: infection time 6 days
Procedure, shortened: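 In 96-well plates holding K-medium, E. coli OP50 and 15,000 N. parisii spores/μL, 100 wild-type C. elegans L1 larvae per well were exposed to compound at 100 μM or 40 μM in 1% DMSO for 6 days with shaking at 21°C. Worms were then stained with Rose Bengal, scanned and counted with WorMachine, with three runs per compound and dose. Each value is progeny production as a percentage of the spore-free vehicle condition, averaged over replicates.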

CCCCc1ccc(-c2nc(C)c(C(=O)OC)s2)cc1
progeny production (40 µM): 4.25 ± 0.74% | progeny production (100 µM): 12.2 ± 3.7%

CC(C)(C)NC(=O)[C@@H]1CN(Cc2cnc3occc3c2)CCN1C[C@@H](O)C[C@@H](Cc1ccccc1)C(=O)N[C@H]1c2ccccc2C[C@H]1O
progeny production (40 µM): 8.87 ± 0.17% | progeny production (100 µM): 8.42 ± 0.9%

CO/N=C(\C(=O)N[C@@H]1C(=O)N2C(C(=O)OCOC(=O)C(C)(C)C)=C(/C=C\c3scnc3C)CS[C@H]12)c1csc(N)n1
progeny production (40 µM): 4.46 ± 2.2% | progeny production (100 µM): 13.1 ± 5.6%

COc1ccc2sc3c(c2c1)NC(C)CNC3=O (configuration not stated)
progeny production (40 µM): 7.35 ± 2.7% | progeny production (100 µM): 29.9 ± 22%

COc1ccc(C2=CC(c3c(F)cccc3Cl)n3ncnc3N2)cc1 (configuration not stated)
progeny production (40 µM): 3.01 ± 1.9% | progeny production (100 µM): 8.48 ± 5.9%

CO[C@@]1(NC(=O)Cc2cccs2)C(=O)N2C(C(=O)O)=C(COC(N)=O)CS[C@@H]21
progeny production (40 µM): 8.96 ± 2.4% | progeny production (100 µM): 7.7 ± 7.8%

CCOCc1nc2c(N)nc3ccccc3c2n1CC(C)(C)O
progeny production (40 µM): 3.75 ± 1.7% | progeny production (100 µM): 14.8 ± 5.8%

CCCC1(C2CC2)c2cc(Cl)ccc2NC(=O)N1C (configuration not stated)
progeny production (40 µM): 2.32 ± 0.043% | progeny production (100 µM): 11.3 ± 3.5%

Oc1cccc(C(Nc2nccs2)c2ccc3cccnc3c2O)c1 (configuration not stated)
progeny production (40 µM): 4.05 ± 2% | progeny production (100 µM): 12.9 ± 2.9%

Cc1ccc(S(=O)(=O)Nc2cccc3cccnc23)cc1
progeny production (40 µM): 6.57 ± 3.6% | progeny production (100 µM): 7.42 ± 4.3%

CC(=O)N1c2ccccc2NC2=C(C(=O)CC(C)(C)C2)C1c1ccc(OCc2ccccc2)cc1 (configuration not stated)
progeny production (40 µM): 4.92 ± 0.34% | progeny production (100 µM): 9.82 ± 5.5%

O=C(O)c1sccc1S(=O)(=O)n1ccc2cc(Br)ccc21
progeny production (40 µM): 5.86 ± 1.6% | progeny production (100 µM): 8.33 ± 1.2%

O=S(=O)(NCB(O)O)c1cc2c(Cl)ccc(Cl)c2s1
progeny production (40 µM): 4.07 ± 0.53% | progeny production (100 µM): 15.8 ± 20%

Nc1nc(-c2ccccc2)nc2c1ncn2[C@@H]1O[C@H](COS(=O)(=O)NC(=O)c2ccccc2O)[C@@H](O)[C@H]1O
progeny production (40 µM): 6.94 ± 2.3% | progeny production (100 µM): 6.74 ± 3.1%

C[C@H]1[C@@H](c2cccc(C(F)(F)F)c2)OC(=O)N1C(=O)NCc1cncc2ccccc12
progeny production (40 µM): 2.28 ± 1.4% | progeny production (100 µM): 7.48 ± 6.2%

CCCc1ccc(-c2cc3cn([C@H]4C[C@H](O)[C@@H](CO)O4)c(=O)nc3o2)cc1
progeny production (40 µM): 3.62 ± 2.5% | progeny production (100 µM): 11 ± 5.5%

CCC(C)n1ncn(-c2ccc(N3CCN(c4ccc(OCC5COC(Cn6cncn6)(c6ccc(Cl)cc6Cl)O5)cc4)CC3)cc2)c1=O (configuration not stated)
progeny production (40 µM): 4.85 ± 1.2% | progeny production (100 µM): 22.8 ± 5.2%

Nc1nc(F)nc2c1ncn2[C@H]1O[C@@H](CO)[C@H](O)[C@@H]1O
progeny production (40 µM): 2.33 ± 1% | progeny production (100 µM): 4.1 ± 1.2%

COC1CC2CCC(C)C(O)(O2)C(=O)C(=O)N2CCCCC2C(=O)OC(C(C)CC2CCC(OCCO)C(OC)C2)CC(=O)C(C)/C=C(\C)C(O)C(OC)C(=O)C(C)CC(C)/C=C/C=C/C=C/1C (configuration not stated)
progeny production (40 µM): 5.45 ± 2.7% | progeny production (100 µM): 9.56 ± 2.5%

O=C(/C(=C/c1ccc(Cl)cc1Cl)n1ccnc1)c1ccc(Cl)cc1
progeny production (40 µM): 24.5 ± 2.2% | progeny production (100 µM): 89.8 ± 17%

CCOC(=O)/C=C/[C@H](C[C@@H]1CCNC1=O)NC(=O)[C@H](CC)n1cccc(NC(=O)c2cc(C)on2)c1=O
progeny production (40 µM): 4.38 ± 3.6% | progeny production (100 µM): 8.98 ± 7.5%

CC[C@@]1(O)C(=O)OCc2c1cc1n(c2=O)Cc2cc3c(CN(C)C)c(O)ccc3nc2-1
progeny production (40 µM): 7.48 ± 1.6% | progeny production (100 µM): 10 ± 2.5%

CN1c2ccc(Cl)cc2N(c2ccccc2)C(=O)c2cn(Cc3ccc(CN4CCOCC4)cc3)nc21
progeny production (40 µM): 5.41 ± 0.76% | progeny production (100 µM): 6.28 ± 3%

c1ccc(-c2nnc3c4ccccc4c(N4CCNCC4)nn23)cc1
progeny production (40 µM): 2.73 ± 0.97% | progeny production (100 µM): 15.6 ± 12%

C=CCN(C(=O)OCc1ccc([N+](=O)[O-])cc1)C1CCN(CC[C@](C)(CN(C)S(=O)(=O)c2ccccc2)c2ccccc2)CC1
progeny production (40 µM): 3.88 ± 1.4% | progeny production (100 µM): 5.72 ± 2.3%

Oc1c(C(Nc2nc3ccccc3s2)c2ccc(OC(F)F)cc2)ccc2cccnc12 (configuration not stated)
progeny production (40 µM): 3.08 ± 0.27% | progeny production (100 µM): 9.48 ± 12%

C[C@H](NC(=O)C(=O)Nc1ccccc1C(C)(C)C)C(=O)N[C@@H](CC(=O)O)C(=O)COc1c(F)c(F)cc(F)c1F
progeny production (40 µM): 5.12 ± 0.88% | progeny production (100 µM): 15 ± 11%

CCCCN1C[C@H](O)[C@@H](O)[C@H](O)[C@H]1CO
progeny production (40 µM): 4.97 ± 3.5% | progeny production (100 µM): 13.9 ± 3.7%

O=C(O)c1ccc(-c2ccc(O[C@H]3O[C@H](CO)[C@@H](O)[C@H](O)[C@@H]3O)cc2)cc1
progeny production (40 µM): 5.12 ± 2.8% | progeny production (100 µM): 7.21 ± 4.6%

Cc1ncc([N+](=O)[O-])n1CC(C)O (configuration not stated)
progeny production (40 µM): 7.4 ± 3.9% | progeny production (100 µM): 7.52 ± 8.6%

O=C(O)CSc1cc(NS(=O)(=O)c2cccc3cccnc23)c2ccccc2c1O
progeny production (40 µM): 6.14 ± 2.5% | progeny production (100 µM): 14.5 ± 8.5%

N=C(N)NCCCCC(=O)Nc1cc(C(F)(F)F)cc(NC(=O)c2cc(C(=O)Nc3cc(C(F)(F)F)cc(NC(=O)CCCCNC(=N)N)c3O[C@@H]3CCNC3)ncn2)c1O[C@@H]1CCNC1
progeny production (40 µM): 7.1 ± 7.2% | progeny production (100 µM): 3.98 ± 2.8%

Nc1ccc(-c2nc3cc(C(F)(F)F)ccc3n2C23CC4CC(CC(C4)C2)C3)cc1
progeny production (40 µM): 5.81 ± 2.1% | progeny production (100 µM): 17 ± 6%

CC(C)(C)c1cc(C(=O)/C(C#N)=N/Nc2cccc(Cl)c2)no1
progeny production (40 µM): 4.44 ± 0.8% | progeny production (100 µM): 13.4 ± 11%

O=C(O)C[C@H]1CC[C@H](c2ccc(-c3ccc(Nc4ccc(C(F)(F)F)nc4)cn3)cc2)CC1
progeny production (40 µM): 4.2 ± 3.2% | progeny production (100 µM): 10.5 ± 6.4%

COc1ccc(NC(=O)c2cc3ccccn3n2)cc1
progeny production (40 µM): 9 ± 5.7% | progeny production (100 µM): 13.6 ± 6%
